Bioassay records: PubChem, National Center for Advancing Translational Sciences (NCATS)
NPC1 promoter act: qHTS Assay for NPC1 Promoter Activators; Huh7 NPC1 promoter luciferase reporter, 24 h; Potency, µM (doses to about 9.22 µM), without a hit: at the highest dose activation, hits mostly activators; actives 2.4% (n = 320,000); further: % of control where 0% means no effect; nearly all actives have a fitted effect of over 60% in size
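Cells: Huh7 expressing luciferase under the NPC1 promoter, 1500/well. Seeded 2 h, compound added, incubated 24 h at 37 °C. Luciferase reagent, 10 min ambient, then luminescence.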
FLuc counter: qHTS profiling assay for firefly luciferase inhibitor/activator using purifed enzyme and Km concentrations of substrates (counterscreen for miR-21 project); Luciferin 4-monooxygenase (Photinus pyralis), P08659; purified FLuc, Km substrates, luminescence inhibition; Potency, µM (top dose mostly 57.5 µM), for the others: at the top dose activity change, negative = inhibition, most hits filed as inhibitors; actives 6.9% (n = 360,000); AID 588342, 2011;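 further: plate controls were vehicle for no effect and reference inhibitor for full effect; nearly all actives have a fitted effect of over 55% in size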
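Purified P. pyralis luciferase, 10 nM final, with Km-level 10 uM D-luciferin and 10 uM ATP in 50 mM Tris acetate pH 7.5, 10 mM Mg acetate, 0.01% Tween-20, 0.05% BSA; 6-point qHTS titration about 60 µM downward; luminescence read.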
Rab9 promoter act: qHTS Assay for Rab9 Promoter Activators. Potency, µM (series often up to 9.22 µM), for the others: top-dose activation, negative = inhibition, most hits filed as activators. actives 2.8% (n = 320,000). Huh7 Rab9 promoter-luciferase reporter, luminescence, 24 h; further: % of control where 0% means no effect; nearly all actives have a fitted effect of over 60% in size
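Luminescence from Amplite-detected luciferase (10 minutes, ambient) reports Rab9 promoter activation. Before that, stable Rab9-luciferase Huh7 cells (1500/well, reduced-serum OP-MEM I plus 10% FBS) were exposed to compound for 24 hours at 37C.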
ELG1 genotoxic: qHTS screen for small molecules that induce genotoxicity in human embryonic kidney (HEK293T) cells expressing luciferase-tagged ELG1; HEK293T ELG1-luciferase reporter, luminescence, 16 h; Potency, µM (top dose mostly 46 µM), for the others: at the top dose activity change, positive = activation, hits mostly activators; actives 1.3% (n = 330,000); AID 504466, 2011; further: % of control where 0% means no effect; nearly all actives have a fitted effect of over 60% in size
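Quantitative HTS format in 1536-well plates. HEK293T ELG1-luciferase reporter cells receive test compound and are incubated 16 hr at 37 °C, 5% CO2; ONE-Glo added, 30 min room temperature, then luminescence read.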
ELG1 repair inh: qHTS screen for small molecules that inhibit ELG1-dependent DNA repair in human embryonic kidney (HEK293T) cells expressing luciferase-tagged ELG1 | HEK293T ELG1-luciferase reporter, luminescence, 16 h; DNA damage induced by 5-fluorouridine | Potency, µM (doses to about 46.1 µM), inactives show top-dose activity change, negative = inhibition, most hits filed as inhibitors | AID 504467, 2011 | actives 2.3% (n = 330,000); further: on the % scale 0 is the no-effect control and ±100 the full control effect; nearly all actives have a fitted effect of over 55% in size
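HEK293T cells expressing luciferase-tagged ELG1 (2,000/well) received 5-Fluorouridine plus compound or DMSO for 16 hr at 37 °C. Luciferase was read by ONE-Glo luminescence after 30 min at room temperature.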
SMN2 splice enh: qHTS Assay for Enhancers of SMN2 Splice Variant Expression; AID 1458, 2008; actives 2.8% (n = 210,000); HEK293 SMN2-luciferase splicing reporter, luminescence, 30-36 h; Potency, µM (top dose mostly 46.1 µM), inactives show at the highest dose activity change, positive = activation, hits mostly activators; further: % of control where 0% means no effect; nearly all actives have a fitted effect of over 55% in size
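HEK293 cells carry an SMN2 minigene-luciferase reporter in which exon 7 inclusion puts luciferase in frame. Cells were seeded at 2000 cells/well, attached for 10-12 hours, then exposed to compounds for 30-36 hours at 37C before ONE-Glo luminescence.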
ELG1 FLuc counter: qHTS screen for small molecules that inhibit ELG1-dependent DNA repair: Hit Confirmation in Cell-Based Luciferin Assay; shares compounds with ELG1 repair inh; cell-free firefly luciferase luminescence counter-screen, ViewLux; Potency, µM (highest dose often 46.1 µM), inactives show top-dose activity change, negative = inhibition, usual class: inhibitors; actives 3% (n = 350); AID 624247, 2012; further: on the % scale 0 is the no-effect control and ±100 the full control effect
ELG1-Luc inh: HTS assay for small molecules that inhibit ELG1-dependent DNA repair in human embryonic kidney (HEK293T) cells expressing luciferase-tagged ELG1: Hit Confirmation | shares compounds with ELG1 repair inh | HEK293T ELG1-luciferase levels, luminescence; cells co-treated with 5-fluorouridine | Potency, µM (titrated, usually from 46.1 µM), for the others: at the highest dose activity change, negative = inhibition, hits mostly inhibitors | actives 68% (n = 670) | AID 624248, 2012; further: on the % scale 0 is the no-effect control and ±100 the full control effect; nearly all actives have a fitted effect of over 55% in size
ELG1 MMS Luc: MMS-stimulated human ELG1 repair inhibition, confirmed; shares compounds with ELG1 repair inh; HEK293T luciferase-tagged ELG1 level, MMS stimulated; Potency, µM (highest dose often 46.1 µM), for inactives: top-dose activity change, negative = inhibition, actives largely listed as inhibitors; actives 53% (n = 670); further: on the % scale 0 is the no-effect control and ±100 the full control effect; nearly all actives have a fitted effect of over 60% in size
ELG1 5-FU: qHTS screen for small molecules that inhibit ELG1-dependent DNA repair: Hit Confirmation with 5FU Viability; shares compounds with ELG1 repair inh; cell viability with 5-FU, ELG1-dependent repair; Potency, µM (top dose mostly 46.1 µM), for the others: at the highest dose activity change, negative = viability loss, most hits filed as cytotoxic; 670 tested, under 10 active;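 further: ELG1-luc HEK293T cells cotreated with 5-fluorouridine at 10 µM final; viability measured 16 h after compound addition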
ELG1 MMS viab: qHTS screen for small molecules that inhibit ELG1-dependent DNA repair: Hit Confirmation with MMS Viability; shares compounds with ELG1 repair inh; Cell viability with MMS, ELG1-dependent DNA repair; Potency, µM (top dose mostly 46.1 µM), without a hit: top-dose activity change, negative = viability loss, actives largely listed as cytotoxic; actives 33% (n = 670);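 further: ELG1-luc HEK293T cells co-treated with 10 µM MMS; viability read 16 h after compound addition; on the % scale 0 is the no-effect control and ±100 the full control effect; nearly all actives have a fitted effect of over 60% in size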
Cell viab unstim: qHTS screen for small molecules that inhibit ELG1-dependent DNA repair: Hit Confirmation with Unstimulated Viability Assay | shares compounds with ELG1 repair inh | cell viability counter-screen, unstimulated, luminescence | Potency, µM (titrated, usually from 45.9 µM), inactives show at the top dose activity change, negative = loss of viability, most hits filed as cytotoxic | actives 8% (n = 900) | AID 624252, 2012;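 further: compound exposure lasted 16 hours before reading; on the % scale 0 is the no-effect control and ±100 the full control effect; nearly all actives have a fitted effect of over 55% in size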
FLuc biochem: qHTS screen for small molecules that inhibit ELG1-dependent DNA repair: Hit Confirmation in Biochemical Luciferin Assay; shares compounds with ELG1 repair inh; Potency, µM (series often up to 57.5 µM), for the others: at the top dose activity, negative = inhibition, most hits filed as inhibitors; purified firefly luciferase, luminescence counter-screen; AID 624253, 2012; actives 10% (n = 350); further: on the % scale 0 is the no-effect control and ±100 the full control effect
Active calls of the source: *; ? = inconclusive; / = no result shown; [ ] = dose if it differs, or a comment. Rows were chosen to be rich in hits. Some 9.4% of all compounds tested hit in one or more screens of this group. The call rests on the fitted dose curve; in most records, active means well fitted curve in the direction sought with a large enough effect; inconclusive means small, poorly fitted or top-dose-only effect, or another doubt; inactive means no such curve, though single readings can be large; an effect the other way counts as inactive or inconclusive. Potency means the concentration at half of the fitted maximal effect.

SMILES	NPC1 promoter act	FLuc counter	Rab9 promoter act	ELG1 genotoxic	ELG1 repair inh	SMN2 splice enh	ELG1 FLuc counter	ELG1-Luc inh	ELG1 MMS Luc	ELG1 5-FU	ELG1 MMS viab	Cell viab unstim	FLuc biochem
Cc1nn(CCCC(=O)NCc2ccccc2)c(=O)c2cc3sccc3n12	/	-9%	/	/	/	-3%	/	/	/	/	/	/	/
CCOc1ccc(C(C(=O)NCC2CCCO2)N(Cc2cccs2)C(=O)c2snc(C(N)=O)c2N)cc1 (centres undefined)	-2%	3%	0%	-15%	4.6µM*	/	/	7.9µM*	7.9µM*	-12%	?	?	/
CCCCCn1c(=O)[nH]c2cc(C(=O)N3CCN(Cc4ccc5c(c4)OCO5)CC3)ccc2c1=O	-27%	1%	-39%	-6%	0.46µM*	-89%	-18%	?	0.22µM*	-6%	0.22µM*	?	-12%
NC(=O)c1ccc(N2CCN(S(=O)(=O)c3cccs3)CC2)c([N+](=O)[O-])c1	/	/	/	1%	2.3µM*	/	/	?	1µM*	-6%	0.79µM*	13µM*	/
CCc1cccc(NC(=O)C(c2ccccc2)N2Cc3ccccc3C2=O)c1 (centres undefined)	/	-10%	/	/	/	/	/	/	/	/	/	/	/
O=C(O)[C@@H]1[C@@H]2O[C@H]([C@@H](Br)[C@H]2Br)[C@H]1C(=O)O	/	/	/	/	/	5%[9.22 µM]	/	/	/	/	/	/	/
COc1ccc(NC(=O)CN2CCN(C3c4ccccc4-c4ccccc43)CC2)c(OC)c1	-2%	0%	-10%	-10%	3.7µM*	-29%	/	4µM*	8.9µM*	?	?	-12%	/
O=c1cc(-c2ccccc2)oc2ccc(Br)cc12	/	/	/	?	?	/	/	/	/	/	/	-14%	/
COc1ccc(-n2cc(C(=O)N(CCN(C)C)Cc3ccccc3)c3ccccc3c2=O)cc1	/	-6%	/	/	/	/	/	/	/	/	/	/	/
COc1cc(/C=N/NC(=O)Nc2cccc3nsnc23)cc(OC)c1OC	1%	-17%	7%	0%	2.3µM*	0%	/	1.6µM*	?	?	-10%	?	/
CCCn1cc(S(=O)(=O)c2cc(C)ccc2C)c(=O)c2cc(F)c(N3CCCCCC3)cc21	/	-5%	/	/	/	/	/	/	/	/	/	/	/
COc1cc2c(cc1OC)C1(O)C(=O)c3ccc(O)c(C(=O)O)c3OC1CO2 (centres undefined)	/	/	/	/	/	2%	/	/	/	/	/	/	/
CC(=O)N(C(C)=O)C1=C(C#N)C2(CCCCC2)Cc2ccccc21	-7%	0%	-6%	-13%	-5%	4%	/	/	/	/	/	/	/
Cc1ccc(-c2nc(NCc3ccco3)c3ccccc3n2)cc1	0%	?	-6%	-1%	3%	15%	/	/	/	/	/	/	/
CC(C)Cn1c(N)c(C(=O)COC(=O)CC23CC4CC(CC(C4)C2)C3)c(=O)n(C)c1=O	-16%	?	-24%	-14%	3.7µM*	-98%	/	2µM*	1.1µM*	-24%	1µM*	16µM*	/
COc1cc2cnc(-c3ccccc3)c(C(=O)c3ccc(OCc4ccccc4)cc3)c2cc1OC	/	/	/	1%	2.6µM*	/	/	10µM*	13µM*	?	11µM*	0%	/
CN(C)CCOC(=O)c1ccc(N)cc1	/	/	/	/	/	-10%[9.22 µM]	/	/	/	/	/	/	/
CC(=O)c1cccc(NC(=O)Cn2cnc(S(=O)(=O)N3CCC(C)CC3)c2)c1	14%	2%	2%	-5%	4%	/	/	/	/	/	/	/	/
COc1cc(/C=C2\SC(=S)N(NS(=O)(=O)c3ccccc3)C2=O)ccc1O	-5%	?	-2%	1%	?	/	/	/	/	/	/	/	/
CCCCn1c(=N)n(CC(=O)c2ccc(OC)cc2)c2ccccc21	-3%	-1%	-6%	-7%	?	/	/	/	/	/	/	/	/
Cc1nc2ccn(Cc3cccs3)c(=O)c2cc1C(=O)N1CCN(c2ccccc2)CC1	/	-3%	/	/	/	/	/	/	/	/	/	/	/
CCc1cccc(C)c1NC(=O)NC1COc2ccccc2C1 (centres undefined)	/	-2%	/	/	/	/	/	/	/	/	/	/	/
CCOc1ccccc1NC(=O)C1CCN(S(=O)(=O)c2c(C)noc2/C=C/c2ccc(C)cc2)CC1	/	-1%	/	/	/	/	/	/	/	/	/	/	/
